PubChem BioAssay AID1421 (Emory University Molecular Libraries Screening Center, 2008)
The whole screen tested about 1,300 compounds, of which about 140 (11%) were called active. The rule behind the calls is not given here. The list is a sample of the results. Results with a measured potency or affinity are listed apart.

The molecules below were run against Prostaglandin E2 receptor EP2 subtype (Homo sapiens) (UniProt P43116) (assay: EP2 receptor modulators, dose response, cell-based, human EP2, PGE2 EC50 shift (AID 1421)). Details: EP2-expressing cells, PGE2 EC50 shift by compound; at 20 µM.
Sequence of Prostaglandin E2 receptor EP2 subtype (Homo sapiens) (P43116 whole entry, looked up): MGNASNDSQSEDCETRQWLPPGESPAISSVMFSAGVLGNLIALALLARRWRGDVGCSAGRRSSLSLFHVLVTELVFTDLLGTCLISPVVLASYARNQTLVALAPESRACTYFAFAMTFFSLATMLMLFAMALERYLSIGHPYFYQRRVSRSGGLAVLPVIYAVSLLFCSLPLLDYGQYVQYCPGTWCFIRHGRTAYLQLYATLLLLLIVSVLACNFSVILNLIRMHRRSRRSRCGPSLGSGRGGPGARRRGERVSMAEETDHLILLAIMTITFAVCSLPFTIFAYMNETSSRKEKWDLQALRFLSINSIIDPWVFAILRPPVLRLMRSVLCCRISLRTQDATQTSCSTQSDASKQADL

PGE2 EC50 with compound, inactive:
Cc1ccc(C)n1-n1cnc2scc(-c3cccs3)c2c1=O 0.29 nM, COC(=O)c1sccc1NC(=O)c1cc2c(s1)CCCC2 0.5 nM, COc1ccc(Cc2n[nH]c(=S)n2Cc2ccccc2)cc1Cl 0.57 nM, CCOC(=O)c1c(NC(=O)Cc2cccs2)sc(C)c1C 0.53 nM, CCOC(=O)c1c(NC(=O)c2ccc(Br)o2)sc(C)c1CC 0.27 nM, COC(=O)c1c(NC(=O)Cc2cccs2)sc2c1CCCC2 0.49 nM, CCOC(=O)c1c(NC(=O)c2cccs2)sc2c1CCN(C(=O)OCC)C2 0.43 nM, CCOC(=O)Nc1sc2c(c1C(=O)OCC)CCC2 0.57 nM, CCOC(=O)c1c(/N=C/C2C(=O)CCCC2=O)sc2c1CCCC2 0.36 nM, COC(=O)c1c(NC(=O)c2ccc(Br)s2)sc2c1CCC2 0.42 nM, CCOC(=O)c1c(NC(=O)CN2CCN(C(=O)c3ccco3)CC2)sc2c1CCCC2 0.59 nM, Cc1cccc(/N=C/c2c(O)ccc3oc4c(c23)CCCC4)n1 1.21 nM, C=CCSc1nc2ccsc2c(=O)n1-c1ccccc1 0.37 nM, Oc1ccc(/C=N/N2CCN(C3c4ccccc4-c4ccccc43)CC2)c(O)c1 0.25 nM, COc1cc(NC(=S)NC(=O)c2cc(C)cc(C)c2)ccc1NC(=O)c1cccs1 0.3 nM, O=S(=O)(c1cccs1)N1CN(Cc2cccs2)c2nc3ccccc3nc21 0.45 nM, CCOC(=O)c1c(NC(=O)CN(CC)CC)sc2c1CCN(C(=O)OCC)C2 0.29 nM, CCOC(=O)c1c(N)nn(C(=O)C(C)(C)C)c1-c1ccccc1 0.11 nM, Cc1cc(NC(=O)c2cc(-c3ccncc3)nc3c(C)cccc23)no1 0.92 nM, CCOC(=O)c1c(NC(=O)c2ccc(N3C(=O)[C@@H]4[C@H](C3=O)[C@H]3C=C[C@@H]4C3)cc2)sc2c1CC(C)CC2 (stereo partly specified) 0.47 nM, CCOC(=O)c1c(NC(=O)c2ccn(CC)n2)sc2c1CCCC2 0.33 nM, COC(=O)c1c(NC(=S)NN2CCOCC2)sc2c1CCCC2 0.39 nM, COC(=O)c1c(NC(=O)c2ccccc2N(C)S(=O)(=O)c2ccccc2)sc2c1CCCC2 0.38 nM, CC(=O)Nc1sc2c(c1C(c1cccs1)N1CCOCC1)CCCC2 (stereo unspecified) 0.33 nM, CCOC(=O)c1c(NC(=O)Cn2nnc3ccccc32)sc2c1CCC(C)C2 (stereo unspecified) 0.53 nM, CCOC(=O)c1c(NC(=O)COC(=O)Cn2c(C)nc3ccccc32)sc2c1CCCC2 0.55 nM, CCOc1ccccc1COC(=O)c1cccc(-n2cnnn2)c1 0.54 nM, C/C(Cl)=C/Cn1c(SC(C)C)nc2c1c(=O)[nH]c(=O)n2C 0.83 nM, NS(=O)(=O)c1ccc(NCc2cnc3ccccc3n2)cc1 1.13 nM, Cc1ccccc1/C=C/c1nc2ccccc2c(=O)n1CCc1ccccc1 0.19 nM, COc1cc(C2Oc3cc(C4Oc5cc(O)cc(O)c5C(=O)C4O)ccc3OC2CO)ccc1O (stereo unspecified) 1.94 nM, CCCCC(=O)Nc1sc2c(c1C(=O)OCC)CCC(C=O)=C2Cl 1.75 nM, CCOC(=O)c1c(-c2cccs2)csc1NC(=O)CN1CCOCC1 2.48 nM, CCCC/C(=N\NC(=O)c1ccc(Br)o1)c1ccccc1 0.6 nM, COc1cc2cc(Br)cc(Br)c2nc1C 1.2 nM, CCC1CCc2c(sc3ncnc(N4CCOCC4)c23)C1 (stereo unspecified) 0.42 nM, CCOC(=O)c1c(NC(=O)c2cccs2)sc2c1CCCC2 0.75 nM, Cc1sc(NC(=O)c2cccs2)c(C(=O)OC(C)C)c1C 0.27 nM, N#CCSc1nc2ccccc2c(=O)n1C1CCCCC1 0.68 nM, O=C(OCc1ccc(Cl)cc1)c1ccccc1C(=O)c1ccccc1 0.41 nM, O=C(c1ccccc1)N1N=C(c2ccccc2)CC1c1ccccc1O (stereo unspecified) 0.27 nM, O=C(Nc1nc(-c2cccs2)c(-c2ccccc2)s1)c1ccco1 0.72 nM, COc1ccc(-c2nc(NC(C)=O)sc2-c2ccc(OC)cc2)cc1 0.57 nM, CCCCCOC(=O)c1[nH]c2c(c1C)C(=O)C(C(=O)OC)C(C)C2 (stereo unspecified) 0.88 nM, Nc1cccc(OCc2nc(N)nc(N)c2-c2ccc(Cl)cc2)c1 0.92 nM, CCc1c(-c2n[nH]c(=S)n2Cc2ccccc2)csc1C 0.32 nM, C=CCOc1nc(-c2ccncc2)nc2ccccc12 0.27 nM, CCOC(=O)CN(C(=O)CSc1nnc(Cc2ccccc2)n1-c1ccc(C)cc1)c1ccccc1 0.47 nM, Cc1ccc(C)c(CN2C(=O)C(C)Oc3ccc(C)cc32)c1 (stereo unspecified) 0.3 nM, CCOc1nc(-c2ccccc2O)nc2ccccc12 0.32 nM, Oc1ccccc1-c1nc(N2CCCC2)c2ccccc2n1 0.3 nM, CCCC(=O)Nc1ccccc1Sc1ncnc2scc(-c3ccccc3)c12 0.74 nM, CCCCC(CC)CN1CN(CC(CC)CCCC)CC(C)(N)C1 (stereo unspecified) 0.75 nM, OCCCNc1nc(-c2ccc(Br)cc2)nnc1-c1ccc(Cl)cc1 1.43 nM, COc1ccc(-n2c(COc3cccc4ccccc34)nnc2SCC#N)cc1 0.49 nM, NCCc1c(-c2ccccc2)n(-c2ccccc2)c2ccccc12 0.41 nM, FC(F)(F)c1cccc(/C=N/NC(=S)NC2CCCCC2)c1 4.2 nM, O=C(CC(Sc1ccccc1)c1cccs1)c1ccco1 (stereo unspecified) 0.41 nM, CCn1c2ccccc2c2cc([N+](=O)[O-])ccc21 0.38 nM, CCn1c2ccccc2c2nc3ccccc3nc21 0.63 nM, CC(C)n1c2ccccc2c2nc3ccccc3nc21 0.41 nM, CCCSc1nc(N2CCOCC2)c2c(c1C#N)CCCC2 0.34 nM, Cc1ccc2cccc(NC(=O)c3ccc(Br)o3)c2n1 0.12 nM, Cc1cccc(-c2nc(=S)c3c(n2Cc2ccco2)CCCC3)c1 0.55 nM, CN(CC(=O)Nc1ccccc1Oc1ccccc1)Cc1ccccc1F 0.3 nM, COc1ccccc1CN(C)CC(=O)Nc1ccccc1-c1ccccc1 0.72 nM, CC(C)c1nc(SCc2c(F)cccc2Cl)c2c(=O)n(C)c(=O)n(C)c2n1 0.23 nM, CC1CN(c2nc3ccccc3cc2-c2ccccc2)CC(C)O1 (stereo unspecified) 0.31 nM, CCCCn1c(-c2csc(CCC)c2)n[nH]c1=S 0.43 nM, CCCc1cc(-c2n[nH]c(=S)n2Cc2ccccc2)cs1 0.76 nM, Cc1ccc(C(=O)N2N=C(c3ccccc3)CC2(O)C(F)(F)F)o1 (stereo unspecified) 0.31 nM, CCOc1cc(/C=N/NC(N)=O)ccc1OC(=O)c1ccc(C)cc1 0.42 nM, Cc1ccc2nc(-c3ccncc3)cc(-c3ccccc3)c2c1 0.17 nM, Nc1nc(Cc2ccccc2)nc(Cc2ccccc2)c1-c1ccccc1 0.43 nM, CC(C)c1ccc(OCC(=O)NC(=S)Nc2ccc3c4c(cccc24)CC3)cc1 18.6 nM, O=c1c2c(n3nnnc3n1-c1ccccc1)-c1ccccc1CC21CCCC1 0.77 nM, Nn1cnc2c(c1=O)C1(CCCCC1)Cc1ccccc1-2 0.34 nM, CCCn1c(SCC(=O)Nc2sc(C)c(C)c2C(=O)OCC)nc2c1c(=O)n(C)c(=O)n2C 0.47 nM, CCCCN1C=C(C(=O)OC)C(c2ccccc2Cl)C(C(=O)OC)=C1 0.38 nM, COc1ccc(C(=O)c2cnc3ccccc3c2-c2ccccc2)cc1 0.79 nM, CCCCOc1c(Br)cc(/C=N/O)cc1OCC 0.48 nM, O=C(CSc1nnc(-c2cc3ccccc3cc2O)n1Cc1ccco1)c1ccc(F)cc1 0.83 nM, COC(=O)c1c(NC(=O)CSc2nnc(-c3cccnc3)n2Cc2ccco2)sc(C)c1C 0.69 nM, CC(=O)c1ccc(S(=O)(=O)NCCCC(=O)NCCc2ccccn2)cc1 0.92 nM, CC(C)Cc1nc2sc3c(=O)[nH]cnc3c2c2c1CCC2 0.65 nM, C#CCSc1nc(Cc2ccc(Cl)cc2)nc2ccccc12 0.25 nM, Cc1cc(C(=O)CSc2nc3ccccc3c(=O)n2C)c(C)n1Cc1ccc2c(c1)OCO2 0.29 nM, CC(C)CCn1c(N2CCN(c3cccc(Cl)c3)CC2)nc2c1c(=O)[nH]c(=O)n2C 0.57 nM, Clc1ccc(Cn2c(/C=C/c3ccco3)nc3ccccc32)cc1 0.66 nM, COc1ccc(Cn2c(-c3ccc(OC)cc3)nc3ccccc32)cc1 0.8 nM, N#CCSc1nc2sc3c(c2c(=O)n1C1CCCCC1)CCCC3 0.32 nM
